From the supplement of paper PMC11732987, “Enantioselective OTUD7B fragment discovery through chemoproteomics screening and high-throughput optimisation” (Communications Chemistry, 2025)
Values without a mark were called inactive.

What was measured:
Assay in all cases: log2 ratio of Biotin-Ahx-Ub-VS probe labelling (fragment/DMSO); higher = less target engagement (more negative = stronger competition), active = hit call of the paper (q ≤ 0.05, log2 ratio ≤ -1)
Conditions in all cases: compound concentration: 200 uM; treatment time: 3 h
UniProt O00507 = target: UniProt O00507
UniProt O00507, sequence (O00507 whole entry, the tested form may be a part): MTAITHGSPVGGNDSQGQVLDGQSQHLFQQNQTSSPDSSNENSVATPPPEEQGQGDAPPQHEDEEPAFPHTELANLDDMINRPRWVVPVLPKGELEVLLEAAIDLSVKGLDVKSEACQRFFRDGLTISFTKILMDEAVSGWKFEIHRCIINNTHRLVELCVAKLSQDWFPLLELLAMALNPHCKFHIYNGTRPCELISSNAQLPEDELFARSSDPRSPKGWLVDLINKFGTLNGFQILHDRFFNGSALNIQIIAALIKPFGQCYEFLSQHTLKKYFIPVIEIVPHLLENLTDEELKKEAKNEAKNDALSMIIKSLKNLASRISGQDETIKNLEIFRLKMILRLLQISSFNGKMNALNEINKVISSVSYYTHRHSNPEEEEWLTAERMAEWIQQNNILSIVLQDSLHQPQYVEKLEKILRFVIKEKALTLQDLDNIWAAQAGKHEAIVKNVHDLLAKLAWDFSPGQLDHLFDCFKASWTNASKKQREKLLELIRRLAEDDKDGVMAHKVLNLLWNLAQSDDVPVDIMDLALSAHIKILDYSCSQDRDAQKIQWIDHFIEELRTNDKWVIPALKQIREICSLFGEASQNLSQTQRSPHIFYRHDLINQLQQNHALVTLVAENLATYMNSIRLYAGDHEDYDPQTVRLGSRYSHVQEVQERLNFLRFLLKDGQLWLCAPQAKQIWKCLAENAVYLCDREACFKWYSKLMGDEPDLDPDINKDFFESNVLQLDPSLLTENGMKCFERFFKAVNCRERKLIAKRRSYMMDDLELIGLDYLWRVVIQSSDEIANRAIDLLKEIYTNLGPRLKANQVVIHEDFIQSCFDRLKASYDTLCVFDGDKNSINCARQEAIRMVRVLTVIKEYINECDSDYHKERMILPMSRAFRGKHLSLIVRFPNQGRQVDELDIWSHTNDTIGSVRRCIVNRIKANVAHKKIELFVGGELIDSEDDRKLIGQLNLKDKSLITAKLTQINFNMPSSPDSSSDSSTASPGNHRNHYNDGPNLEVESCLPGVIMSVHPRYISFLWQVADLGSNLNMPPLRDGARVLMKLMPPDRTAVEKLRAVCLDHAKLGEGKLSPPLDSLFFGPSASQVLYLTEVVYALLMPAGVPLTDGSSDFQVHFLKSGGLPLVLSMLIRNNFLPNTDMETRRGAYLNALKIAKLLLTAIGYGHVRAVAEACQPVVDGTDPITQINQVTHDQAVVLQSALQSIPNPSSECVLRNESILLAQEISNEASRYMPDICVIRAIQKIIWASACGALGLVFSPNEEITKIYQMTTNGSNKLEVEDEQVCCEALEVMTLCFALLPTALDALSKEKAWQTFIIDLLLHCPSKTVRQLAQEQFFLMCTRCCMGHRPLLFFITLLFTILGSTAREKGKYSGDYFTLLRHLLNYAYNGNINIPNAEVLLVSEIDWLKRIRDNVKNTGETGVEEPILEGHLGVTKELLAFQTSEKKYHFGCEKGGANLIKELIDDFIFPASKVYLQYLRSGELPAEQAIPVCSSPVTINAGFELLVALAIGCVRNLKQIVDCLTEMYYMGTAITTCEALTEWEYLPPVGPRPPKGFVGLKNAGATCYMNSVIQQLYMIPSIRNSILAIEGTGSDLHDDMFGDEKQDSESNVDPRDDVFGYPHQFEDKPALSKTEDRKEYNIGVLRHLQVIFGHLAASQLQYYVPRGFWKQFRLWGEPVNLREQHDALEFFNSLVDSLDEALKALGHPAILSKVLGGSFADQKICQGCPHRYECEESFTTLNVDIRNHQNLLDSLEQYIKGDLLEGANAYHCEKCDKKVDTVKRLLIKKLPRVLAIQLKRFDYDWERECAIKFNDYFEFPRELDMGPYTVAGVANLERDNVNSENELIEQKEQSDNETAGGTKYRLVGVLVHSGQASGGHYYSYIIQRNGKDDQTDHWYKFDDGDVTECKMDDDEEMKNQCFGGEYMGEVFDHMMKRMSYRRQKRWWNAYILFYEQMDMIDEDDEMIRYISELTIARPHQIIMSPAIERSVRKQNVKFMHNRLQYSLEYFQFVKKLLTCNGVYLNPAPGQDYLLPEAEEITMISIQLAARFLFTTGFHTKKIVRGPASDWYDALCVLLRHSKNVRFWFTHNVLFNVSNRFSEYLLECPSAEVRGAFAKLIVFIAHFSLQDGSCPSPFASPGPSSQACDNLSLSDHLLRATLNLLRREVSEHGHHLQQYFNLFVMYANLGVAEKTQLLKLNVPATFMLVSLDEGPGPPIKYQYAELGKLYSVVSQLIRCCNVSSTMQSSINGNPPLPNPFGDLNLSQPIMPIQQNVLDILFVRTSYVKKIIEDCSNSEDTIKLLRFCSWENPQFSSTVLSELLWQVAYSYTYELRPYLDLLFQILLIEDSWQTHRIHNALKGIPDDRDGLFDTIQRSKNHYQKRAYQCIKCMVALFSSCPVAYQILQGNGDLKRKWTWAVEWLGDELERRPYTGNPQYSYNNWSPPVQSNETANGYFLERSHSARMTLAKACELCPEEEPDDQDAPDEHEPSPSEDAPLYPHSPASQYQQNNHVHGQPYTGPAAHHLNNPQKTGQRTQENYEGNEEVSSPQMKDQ
Procedure, shortened: (§1)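 Each value is an average log2 ratio of fragment to vehicle, tested by unpaired t-test. The underlying Spectronaut label-free quantities were global-median-normalised, and only proteins with ≥2 unique peptides were included. Triplicate HEK293T lysate samples (495 µg) were exposed to fragment at 200 µM or vehicle for 3 h, then to Biotin-Ahx-Ub-VS at 0.5 µM final for 1 h, before NeutrAvidin enrichment of labelled DUBs, LysC and trypsin digestion, and diaPASEF LC-MS/MS.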

UniProt P51784 = target: UniProt P51784
UniProt P51784, sequence (P51784 whole entry): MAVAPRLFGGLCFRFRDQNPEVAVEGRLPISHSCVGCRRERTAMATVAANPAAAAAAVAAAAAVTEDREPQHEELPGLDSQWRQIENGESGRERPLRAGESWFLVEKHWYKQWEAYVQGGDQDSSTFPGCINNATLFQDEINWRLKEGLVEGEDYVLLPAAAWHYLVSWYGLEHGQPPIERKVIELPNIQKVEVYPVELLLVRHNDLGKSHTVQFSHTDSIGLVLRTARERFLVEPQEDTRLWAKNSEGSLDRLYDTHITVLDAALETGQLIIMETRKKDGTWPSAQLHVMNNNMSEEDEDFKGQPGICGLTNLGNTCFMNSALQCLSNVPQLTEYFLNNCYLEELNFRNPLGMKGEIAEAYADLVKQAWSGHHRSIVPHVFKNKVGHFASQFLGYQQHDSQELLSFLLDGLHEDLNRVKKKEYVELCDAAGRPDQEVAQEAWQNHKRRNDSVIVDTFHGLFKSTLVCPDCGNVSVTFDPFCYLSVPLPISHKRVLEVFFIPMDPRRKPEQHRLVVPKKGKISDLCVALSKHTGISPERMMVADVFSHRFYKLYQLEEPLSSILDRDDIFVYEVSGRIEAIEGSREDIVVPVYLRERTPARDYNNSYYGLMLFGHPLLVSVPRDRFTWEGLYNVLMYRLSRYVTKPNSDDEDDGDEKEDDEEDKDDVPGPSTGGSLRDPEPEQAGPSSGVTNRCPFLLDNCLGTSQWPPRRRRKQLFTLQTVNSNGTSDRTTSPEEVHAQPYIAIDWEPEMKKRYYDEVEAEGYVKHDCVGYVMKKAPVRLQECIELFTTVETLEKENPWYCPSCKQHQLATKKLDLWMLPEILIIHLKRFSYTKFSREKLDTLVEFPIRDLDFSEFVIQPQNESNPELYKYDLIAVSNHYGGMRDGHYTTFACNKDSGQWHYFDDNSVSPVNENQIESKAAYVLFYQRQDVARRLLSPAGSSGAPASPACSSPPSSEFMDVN
Procedure, shortened: as §1

UniProt Q5T2D3 = target: T1, UniProt Q5T2D3
T1 sequence (whole entry): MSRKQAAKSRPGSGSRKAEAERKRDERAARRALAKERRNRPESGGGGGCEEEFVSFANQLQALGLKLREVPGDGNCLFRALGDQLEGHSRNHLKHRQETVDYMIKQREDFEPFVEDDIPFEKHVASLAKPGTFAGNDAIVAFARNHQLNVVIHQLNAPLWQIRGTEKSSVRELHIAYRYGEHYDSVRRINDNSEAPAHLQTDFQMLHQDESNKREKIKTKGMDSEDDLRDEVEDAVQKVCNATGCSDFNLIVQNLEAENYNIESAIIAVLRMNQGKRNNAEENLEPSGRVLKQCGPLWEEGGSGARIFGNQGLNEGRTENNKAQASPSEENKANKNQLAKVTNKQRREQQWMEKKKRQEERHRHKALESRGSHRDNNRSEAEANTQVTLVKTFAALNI
Procedure, shortened: as §1

UniProt Q8TE49 = target: T2, UniProt Q8TE49
T2 sequence (whole entry): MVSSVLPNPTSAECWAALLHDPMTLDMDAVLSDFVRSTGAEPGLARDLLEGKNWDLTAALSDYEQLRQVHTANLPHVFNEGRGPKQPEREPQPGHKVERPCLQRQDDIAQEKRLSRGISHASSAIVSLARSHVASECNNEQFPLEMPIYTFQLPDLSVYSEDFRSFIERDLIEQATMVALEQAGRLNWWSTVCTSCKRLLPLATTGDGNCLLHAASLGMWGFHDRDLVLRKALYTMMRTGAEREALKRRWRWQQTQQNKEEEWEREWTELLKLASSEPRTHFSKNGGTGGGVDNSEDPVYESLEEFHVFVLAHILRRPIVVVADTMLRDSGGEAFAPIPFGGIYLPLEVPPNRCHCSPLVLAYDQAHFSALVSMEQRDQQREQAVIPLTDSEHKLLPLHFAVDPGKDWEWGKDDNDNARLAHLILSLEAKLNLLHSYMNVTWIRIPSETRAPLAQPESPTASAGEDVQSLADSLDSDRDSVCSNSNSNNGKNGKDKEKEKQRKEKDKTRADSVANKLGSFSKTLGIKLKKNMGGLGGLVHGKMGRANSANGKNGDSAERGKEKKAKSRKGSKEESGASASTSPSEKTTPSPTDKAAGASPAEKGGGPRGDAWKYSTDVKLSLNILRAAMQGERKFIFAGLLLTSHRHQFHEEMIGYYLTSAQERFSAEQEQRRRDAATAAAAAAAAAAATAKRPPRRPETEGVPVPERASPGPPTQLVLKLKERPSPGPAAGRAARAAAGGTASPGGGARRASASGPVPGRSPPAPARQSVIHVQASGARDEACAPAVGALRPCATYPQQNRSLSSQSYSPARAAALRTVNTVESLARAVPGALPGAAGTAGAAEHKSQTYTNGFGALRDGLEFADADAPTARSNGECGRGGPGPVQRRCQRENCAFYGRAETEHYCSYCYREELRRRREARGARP
Procedure, shortened: as §1

UniProt Q9P2H5 = target: T3, UniProt Q9P2H5
T3 sequence (whole entry): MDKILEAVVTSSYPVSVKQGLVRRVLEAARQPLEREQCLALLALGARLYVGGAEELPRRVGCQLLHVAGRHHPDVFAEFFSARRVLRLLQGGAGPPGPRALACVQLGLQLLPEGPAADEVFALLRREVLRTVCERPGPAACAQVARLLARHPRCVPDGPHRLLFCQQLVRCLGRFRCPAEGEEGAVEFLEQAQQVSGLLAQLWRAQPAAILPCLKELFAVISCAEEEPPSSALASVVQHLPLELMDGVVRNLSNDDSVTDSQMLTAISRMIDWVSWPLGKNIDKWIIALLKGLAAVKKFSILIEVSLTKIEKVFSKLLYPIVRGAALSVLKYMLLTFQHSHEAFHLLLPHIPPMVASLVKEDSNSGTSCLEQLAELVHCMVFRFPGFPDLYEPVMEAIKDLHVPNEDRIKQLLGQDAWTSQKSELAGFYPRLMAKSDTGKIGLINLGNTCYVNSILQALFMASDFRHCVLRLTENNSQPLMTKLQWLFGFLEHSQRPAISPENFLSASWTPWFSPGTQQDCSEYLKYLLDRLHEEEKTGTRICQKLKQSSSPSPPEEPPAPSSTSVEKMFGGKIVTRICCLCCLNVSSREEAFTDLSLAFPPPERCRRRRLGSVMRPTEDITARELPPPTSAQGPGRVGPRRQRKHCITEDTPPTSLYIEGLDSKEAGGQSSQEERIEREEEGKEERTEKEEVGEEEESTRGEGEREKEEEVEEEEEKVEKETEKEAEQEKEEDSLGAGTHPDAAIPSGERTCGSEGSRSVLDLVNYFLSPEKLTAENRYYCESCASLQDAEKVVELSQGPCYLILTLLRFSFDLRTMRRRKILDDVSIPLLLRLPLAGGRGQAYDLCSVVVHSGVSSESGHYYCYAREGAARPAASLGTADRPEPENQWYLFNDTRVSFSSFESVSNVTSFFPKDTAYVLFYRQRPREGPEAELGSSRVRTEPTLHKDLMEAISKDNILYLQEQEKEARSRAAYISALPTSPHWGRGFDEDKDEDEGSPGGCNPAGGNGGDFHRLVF
Procedure, shortened: as §1

UniProt Q9UGI0 = target: T4, UniProt Q9UGI0
T4 sequence (whole entry): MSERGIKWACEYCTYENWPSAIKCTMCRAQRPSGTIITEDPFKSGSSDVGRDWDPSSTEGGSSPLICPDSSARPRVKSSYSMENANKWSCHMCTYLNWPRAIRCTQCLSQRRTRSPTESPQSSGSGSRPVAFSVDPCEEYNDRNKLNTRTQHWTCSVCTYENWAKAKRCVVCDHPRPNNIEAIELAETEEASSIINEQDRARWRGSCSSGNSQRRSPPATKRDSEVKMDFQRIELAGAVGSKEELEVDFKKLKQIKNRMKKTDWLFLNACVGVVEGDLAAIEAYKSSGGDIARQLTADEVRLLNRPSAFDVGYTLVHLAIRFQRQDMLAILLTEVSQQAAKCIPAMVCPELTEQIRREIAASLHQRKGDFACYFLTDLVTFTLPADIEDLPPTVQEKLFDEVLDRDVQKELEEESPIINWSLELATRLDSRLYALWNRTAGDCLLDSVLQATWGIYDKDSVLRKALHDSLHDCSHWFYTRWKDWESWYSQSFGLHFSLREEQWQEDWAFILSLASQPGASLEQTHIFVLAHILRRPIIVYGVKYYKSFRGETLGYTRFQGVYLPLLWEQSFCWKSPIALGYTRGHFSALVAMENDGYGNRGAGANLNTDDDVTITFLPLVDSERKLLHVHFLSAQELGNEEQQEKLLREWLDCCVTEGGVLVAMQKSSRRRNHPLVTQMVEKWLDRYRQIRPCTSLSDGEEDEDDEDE
Procedure, shortened: as §1

YOD1 = target: T5, YOD1 (UniProt Q5VVQ6)
T5 sequence (whole entry): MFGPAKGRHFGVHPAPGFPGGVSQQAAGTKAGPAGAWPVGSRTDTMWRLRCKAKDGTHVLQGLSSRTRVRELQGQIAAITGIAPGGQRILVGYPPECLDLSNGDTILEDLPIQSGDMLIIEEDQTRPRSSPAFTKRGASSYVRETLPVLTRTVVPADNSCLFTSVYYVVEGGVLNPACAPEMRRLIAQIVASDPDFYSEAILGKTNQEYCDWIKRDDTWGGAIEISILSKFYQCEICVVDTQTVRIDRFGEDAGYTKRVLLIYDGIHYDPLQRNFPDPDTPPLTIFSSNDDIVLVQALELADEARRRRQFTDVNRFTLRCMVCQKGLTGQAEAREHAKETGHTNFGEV
Procedure, shortened: as §1

Row | Compound | log2 ratio of Biotin-Ahx-Ub-VS probe labelling (UniProt O00507) | log2 ratio of Biotin-Ahx-Ub-VS probe labelling (UniProt P51784) | log2 ratio of Biotin-Ahx-Ub-VS probe labelling (UniProt Q5T2D3) | log2 ratio of Biotin-Ahx-Ub-VS probe labelling (UniProt Q8TE49) | log2 ratio of Biotin-Ahx-Ub-VS probe labelling (UniProt Q9P2H5) | log2 ratio of Biotin-Ahx-Ub-VS probe labelling (UniProt Q9UGI0) | log2 ratio of Biotin-Ahx-Ub-VS probe labelling (YOD1)
1 | NC(=O)C1CCCCN1C(=O)CCl (stereo not given) | 0.156 | -0.0148 | -0.206 | -1.95 (active) | -0.204 | -0.866 | 0.154
2 | O=C(CCl)N(Cc1ccsc1)C1CC1 | -0.302 | -0.0887 | -0.0506 | -0.101 | 0.0505 | -0.949 | -0.0601
3 | O=C(CCl)N1CCN(C(=O)N2CCCCC2)CC1 | -1.18 (active) | -0.772 | -0.618 | -0.968 | -0.897 | -1.27 (active) | -0.827
4 | Cc1nc(CNC(=O)CCl)c2ccccn12.Cl | 0.444 | -0.0444 | -0.454 | -0.499 | -0.818 | -0.311 | 0.114
5 | COCC1C=CCCN1C(=O)CCl (stereo not given) | -0.284 | -0.0747 | -0.118 | -0.259 | -0.0309 | -1.01 (active) | -0.0106
6 | CN1c2ccccc2C(NC(=O)CCl)CS1(=O)=O (stereo not given) | -0.0151 | -0.0186 | -0.275 | -2.63 (active) | -0.164 | -0.46 | -0.0718
7 | O=C(CCl)NCc1noc(C2CC2)n1 | -0.504 | 0.0106 | -0.464 | -0.385 | -0.13 | -0.133 | -0.415
8 | Cc1ncsc1CCNC(=O)CCl | 0.115 | 0.269 | -0.0368 | -0.0765 | -0.0174 | -0.0599 | 0.0977
9 | O=C(CCl)N1CCC(C(=O)N2CCCC2)CC1 | -0.126 | -0.2 | -0.068 | -0.199 | -0.139 | 0.0373 | 0.122
10 | Cl.O=C(CCl)N[C@H]1C[C@@H](n2cccn2)C1 | -0.599 | 0.0814 | 0.0298 | -0.369 | 0.122 | -0.284 | -0.324
